Results taken from PubChem BioAssay AID588675 (Johns Hopkins Ion Channel Center, 2011).
The whole screen tested about 310,000 compounds, of which about 1,900 (0.61%) were called active. This is one part of a sample in which actives are shown more often than they occur.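 Rule for the calls: active = plate-corrected calcium response at least 3 library SD above typical, normal starting fluorescence, not activating the receptor alone; inactive = the rest.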

biological target: Mas-related G-protein coupled receptor member X1 (Homo sapiens) (UniProt Q96LB2); experiment: positive allosteric modulators of MrgX1, primary screen, HEK293 cells, Fluo-4 calcium flux (AID 588675); details: MrgX1-HEK293, Fluo-4 calcium flux, FDSS, at 10 µM; active compounds read high;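 note: compound read alongside a low EC10 to EC30 dose of BAM8-22 agonist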;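 for B-score: peak minus trough fluorescence over baseline measured at the second addition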
Sequence (Q96LB2 whole entry, looked up): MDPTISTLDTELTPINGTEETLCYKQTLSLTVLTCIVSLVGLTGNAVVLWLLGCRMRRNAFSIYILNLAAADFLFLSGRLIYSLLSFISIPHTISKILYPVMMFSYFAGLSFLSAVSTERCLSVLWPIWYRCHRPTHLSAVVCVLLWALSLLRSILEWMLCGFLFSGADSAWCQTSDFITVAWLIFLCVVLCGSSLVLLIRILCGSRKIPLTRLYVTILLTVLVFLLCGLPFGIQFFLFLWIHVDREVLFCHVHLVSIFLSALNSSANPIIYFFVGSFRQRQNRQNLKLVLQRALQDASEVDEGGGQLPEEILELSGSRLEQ

| Structure (SMILES) | B-score |
| --- | --- |
| O=C(c1cc(-c2ccc(F)cc2)on1)N1CCN(c2ccc(F)cc2)CC1 | inactive |
| Cc1ccc2c(c1)C1CN(C)CCC1N2S(=O)(=O)c1ccc(Oc2ccc([N+](=O)[O-])cc2)cc1 (stereo not drawn) | inactive |
| Cc1cc(C(=O)N2CCC(C(=O)O)CC2)c(C(F)(F)F)o1 | inactive |
| O=C(N/N=C/C=C/c1ccccc1)C1CC1(c1ccccc1)c1ccccc1 (stereo not drawn) | 14.2 (active) |
| NC(=O)c1c(Nc2nc3c(F)cccc3s2)sc2c1CCCC2 | 8.33 (active) |
| O=C(CCc1[nH]c2ccccc2c1Sc1ccccc1)N(CCO)CCO | inactive |
| Cc1cc(NC(=O)OC(C)C)ccc1-c1ccc(NC(=O)OC(C)C)cc1C | inactive |
| COc1ccc(C(=O)OCC(=O)NCC2CCCCC2)cc1S(=O)(=O)N1CCCc2ccccc21 | inactive |
| CCOCc1nnc(NC(=O)CSc2ccc(C)cc2)s1 | inactive |
| CCOC(=O)N1CCN(C(=O)COCc2cc(-c3ccc4c(c3)OCO4)on2)CC1 | 6.93 (active) |
| Cc1ccc(S(=O)(=O)N(C)c2nc3ccccc3n3c(C(C)C)nnc23)cc1 | 6.54 (active) |
| COC(=O)c1c(NC(=O)CN(c2ccc(C)c(C)c2)S(C)(=O)=O)sc2c1CCCC2 | 11.7 (active) |
| O=C(c1cccc([N+](=O)[O-])c1)N1CCN(C(=O)c2ccco2)CC1 | inactive |
| CC1(C)CC(=O)c2cnc3nc4ccccc4n3c2C1 | inactive |
| CCC1=NN2C(=N)/C(=C/c3cc(C)n(-c4ccccc4)c3C)C(=O)N=C2S1 | inactive |
| Nc1nc(C23CC4CC(CC(C4)C2)C3)cs1 | 15.8 (active) |
| COc1ccc(C(=O)N2CC3(C)CC2CC(C)(C)C3)cc1OC (stereo not drawn) | inactive |
| COc1ccc(C2SCCN2S(=O)(=O)c2ccccc2)cc1OC (stereo not drawn) | 7.25 (active) |
| COc1cccc(Oc2ccc(N)cc2)c1 | inactive |
| CC(=O)c1ccc(NC(=O)c2ccc(-n3cncn3)c([N+](=O)[O-])c2)cc1 | inactive |
| Brc1ccc(C2=CC(c3ccco3)n3ncnc3N2)cc1 (stereo not drawn) | inactive |
| CS(=O)(=O)c1ccc2c(c1)SC1=NC(=O)/C(=C/c3ccco3)C(=N)N12 | inactive |

| Structure (SMILES) | B-score |
| --- | --- |
| Cn1cnnc1Sc1ccc(S(C)(=O)=O)cc1[N+](=O)[O-] | 12.1 (active) |
| Cc1coc2cc3oc(=O)c(CCC(=O)O)c(C)c3cc12 | inactive |
| CCOC(=O)C1=C(C)N=C2c3ccccc3C(=O)C2C1c1ccc(Br)cc1 (stereo not drawn) | inactive |
| COc1cccc(Cn2cnc3c([N+](=O)[O-])c(C)c(C)cc32)c1 | inactive |
| CNCC(O)c1ccc(O)c(O)c1 (stereo not drawn) | inactive |
| Cc1ccc(-c2cc(C(=O)N/N=C/C=C/c3ccccc3)n[nH]2)o1 | inactive |
| COC(=O)c1c(C)cc(O)c(C)c1O | inactive |
| CSc1cccc(NC(=O)C2CCCN2S(=O)(=O)c2ccc3c(c2)CCC(=O)N3)c1 (stereo not drawn) | inactive |
| CCCCCCCCCCCC(=O)O | inactive |
| O=C(NCC(=O)N1CCC2(CC1)NCCc1[nH]cnc12)c1ccc(Br)cc1 | inactive |
| Fc1ccc(COc2ccc(-c3nnco3)cc2)cc1 | inactive |
| COc1ccc(C(=O)NNC(=S)NC(=O)c2ccccc2)cc1 | inactive |
| N#CCCCn1c(O)c(N=NC(=O)C(O)c2ccccc2)c2ccccc21 (stereo not drawn) | inactive |
| O=C(NC1CC1)C1CCCN(C(=O)NC2CCCCC2)C1 (stereo not drawn) | inactive |
| CCCN(CCC)C(=O)C1c2ccccc2Oc2ccccc21 | inactive |
| CCCc1ccc(OCCNC(=O)c2ccco2)cc1 | inactive |
| Cc1nccn1CCC1CCCCN1C(=O)CCc1nnc(-c2ccsc2)o1 (stereo not drawn) | inactive |
| CC(=O)Nc1ccc(S(=O)(=O)N(C)c2nc3ccccc3nc2Cl)cc1 | inactive |
| CCCC1CCC(=NNC(=S)NCCc2ccccc2)CC1 (stereo not drawn) | inactive |
| Cc1ccc(SCC(=O)c2cc(C)c(OC(=S)N(C)C)c(C)c2)cc1 | inactive |
| Cc1[nH]n(-c2ccc(Cl)cc2)c(=O)c1/C=N/n1c(C)nc2ccccc2c1=O | 11.4 (active) |
| COc1ccc(OC)c(-c2c(=O)n(OCc3ccccc3Br)c3ccccc3[n+]2[O-])c1 | inactive |

| Structure (SMILES) | B-score |
| --- | --- |
| CCN(CC(=O)Nc1c(F)cccc1F)C(=O)c1ccc(Sc2nncn2C)c([N+](=O)[O-])c1 | inactive |
| COc1ccc(OC)c2sc(NC(=O)C3COc4ccccc4O3)nc12 (stereo not drawn) | inactive |
| C/C(=N\Nc1ncc(Cl)cc1Cl)c1ccc(S(=O)(=O)NCc2ccco2)cc1 | inactive |
| O=C(NCCCc1ccccc1)C1CCC(CNc2c(N3CCCCC3)c(=O)c2=O)CC1 (stereo not drawn) | inactive |
| O=C1NC2(CCCCCC2)C(=O)N1CCS(=O)(=O)Oc1ccccc1 | inactive |
| CN(C)CCCCCN(C)Cc1cc2ccccc2o1 | inactive |
| O=C(NNC(=O)c1cc2c(s1)CCCC2)c1ccccc1 | 6.55 (active) |
| Cc1ccc(C(=O)Nc2nnc(-c3ccncc3)s2)o1 | inactive |
| Nc1nc(SC23CC4CC(CC(C4)C2)C3)ns1 | inactive |
| COc1ccc(OC)c(Nc2nc3ccccc3n3cnnc23)c1 | 9.87 (active) |
| COc1ccc(CCNC(=O)C(=O)NCc2ccccc2C)cc1OC | inactive |
| CC(/C=C/c1ccccc1)=N\NC(=O)C1CC1(C)c1ccccc1 (stereo not drawn) | inactive |
| CCOC(=O)c1ccc(-c2ccc(C(=O)Nc3cccnc3)o2)cc1 | inactive |
| COc1ccccc1OCCOc1ccc(/C=C2\C(=N)N3N=C(C)SC3=NC2=O)cc1 | inactive |
| CCOC(=O)c1ccccc1NC(=S)N1CCC(C(N)=O)CC1 | inactive |
| Brc1ccccc1C1Nc2cccc3cccc(c23)N1 | 11.9 (active) |
| O=C1CCC(Cc2ccccc2)N1 (stereo not drawn) | inactive |
| CCOC(=O)Cn1c(O)c(N=NC(=O)CNC(=O)Cc2ccccc2)c2ccccc21 | inactive |
| COC(=O)c1c(NC(=O)COC(=O)[C@@H](NS(=O)(=O)c2ccccc2)C(C)C)sc2c1CCC2 | inactive |
| CC(C)CC(=O)N/C(N)=N/c1nc2ccccc2s1 | 12.9 (active) |
| CCOCc1nnc(NC(=O)CCS(=O)(=O)Cc2ccccc2)s1 | inactive |
| COc1ccc(NC(=O)CN(C)C(=O)c2cc(-c3ccc(C)o3)nc3ccccc23)cc1 | inactive |

| Structure (SMILES) | B-score |
| --- | --- |
| O=C(c1noc2c1CCCC2)N1CCc2ccccc2C1 | inactive |
| Cc1cc(/C=C2/C(=N)N3C(=NC2=O)SN=C3S(C)(=O)=O)c(C)n1-c1ccccc1 | 11.8 (active) |
| O=C(Cc1ccccc1)N1N=C(c2ccncc2)CC1(O)C(F)(F)F (stereo not drawn) | inactive |
| O=C(NCC(=O)N1CCCC(C(F)(F)F)C1)c1ccccc1F (stereo not drawn) | inactive |
| Cn1c(-c2sc3cc(C(F)(F)F)cnc3c2-c2ccccc2)n[nH]c1=S | 9.48 (active) |
| CC(C)N1C(=S)SC(C)(C)C1n1oc(=O)n(-c2ccc(Cl)c(Cl)c2)c1=O (stereo not drawn) | inactive |
| Cc1ccc(N/C(N)=N/c2nc(C(F)(F)F)cc(C(F)(F)F)n2)cc1 | 38.3 (active) |
| COc1ccc(NC(=O)c2cc(-c3ccc(C)o3)nc3ccccc23)cc1 | 8.06 (active) |
| CCN(CC(=O)Nc1ccccc1OC)C(=O)Cn1cnc2ccccc2c1=O | inactive |
| CCCCOP(=O)(c1ccc(N(C)C)cc1)C(O)c1cc(OC)ccc1OC (stereo not drawn) | inactive |
| COc1cc(C(=O)NCc2cc3cc(Cl)ccc3n2C)cc(OC)c1OC | inactive |
| Cc1ccc(C2C3=C(Nc4[nH]n(-c5ccccc5)c(=O)c42)c2ccccc2C3=O)cc1 (stereo not drawn) | inactive |
| COc1ccc(Oc2cn[nH]c2-c2ccc(OC)cc2O)cc1 | 6.54 (active) |
| COCC(=O)Nc1c(I)c(C(=O)NCC(O)CO)c(I)c(C(=O)N(C)CC(O)CO)c1I (stereo not drawn) | inactive |
| CCCC1C(=O)N2C(N(C)C)=Nc3ccc(C)cc3N2C1=O (stereo not drawn) | inactive |
| CCOC(=O)c1ccc(N=C2SC(C(=O)NC)CC(=O)N2CCc2ccccc2)cc1 (stereo not drawn) | inactive |
| C=C1c2c(Cl)ccc(O)c2C(O)=C2C(=O)[C@]3(O)C(O)=C(C(N)=O)C(=O)[C@@H](N(C)C)[C@@H]3[C@@H](O)C12 (stereo partly drawn) | inactive |
| COc1c(C(C)C)oc2cc3oc(=O)ccc3cc12 | 9.1 (active) |
| COc1ccc(Nc2ncnc3ccc(Br)cc23)c(OC)c1 | inactive |
| CCCCCCSc1ccc([C@@H]2[C@@H]3C(=O)N(CC)C(=O)[C@@H]3[C@]3(C(=O)OC)CCCCN23)cc1OC | inactive |
| CC(C)Nc1nnc(SCC(=O)/C=C2\N(C)c3ccccc3C2(C)C)s1 | inactive |
| CCS(=O)(=O)C1=NSC2=NC(=O)/C(=C\c3ccc(OS(=O)(=O)c4ccccc4)cc3)C(=N)N21 | 24.2 (active) |

| Structure (SMILES) | B-score |
| --- | --- |
| COc1cc(OC)c(-n2c(C)cc(C=O)c2C)cc1Cl | 9.68 (active) |
| O=C(N/N=C/c1cc2c(cc1Br)OCO2)C1COc2ccccc2O1 (stereo not drawn) | inactive |
| C/C(=N\Nc1nc2ccccc2[nH]1)c1cccs1 | inactive |
| Cc1ccc([C@@H]2CC=C(C(=O)O)[C@H](c3cccc(Cl)c3)N2S(=O)(=O)c2ccc(C)cc2)cc1 | inactive |
| Cc1cc(/C=C2\SC(=O)N(C)C2=O)c(C)n1-c1cccc(C(=O)O)c1 | inactive |
| CCOc1ncccc1C(=O)NNC(=O)c1cccc(S(=O)(=O)Nc2ccccc2OC)c1 | 7.54 (active) |
| CC1CCCC(C)N1/N=C/c1ccccc1OC(F)F (stereo not drawn) | inactive |
| COC(=O)Cc1cc(=O)n(-c2nc3ccccc3s2)[nH]1 | 7.64 (active) |
| CC(=O)N1c2ccc(S(=O)(=O)N3CCCC(C(=O)NCc4ccc(Cl)cc4)C3)cc2CC1C (stereo not drawn) | inactive |
| N/C(=N\OC(=O)CCn1cccc(C(F)(F)F)c1=O)c1ccc(OC(F)(F)F)cc1 | inactive |
| CCOc1ccc2nc(N(CCCN(C)C)C(=O)c3ccc(C(=O)c4ccccc4)cc3)sc2c1 | inactive |
| Cc1occc1C(=O)Nc1nnc(C2CCCCC2)s1 | inactive |
| Cc1oc2cc([N+](=O)[O-])c(O)c([N+](=O)[O-])c2c1C(=O)c1ccc(Br)cc1 | inactive |
| CCCC(=O)Nc1ncnc2c1ncn2[C@@H]1O[C@@H]2OP(=O)(O)OC[C@H]2[C@H]1OC(=O)CCC | inactive |
| COCCCN(C(=O)CSCc1ccc(C)cc1)c1c(N)n(Cc2ccccc2)c(=O)[nH]c1=O | inactive |
| N#CCC(=O)NC1CCC(CC2CCC(NC(=O)CC#N)CC2)CC1 (stereo not drawn) | inactive |
| Fc1ccccc1COc1cccc2cccnc12 | inactive |
| O=C(c1ccc(OC2CCN(Cc3ccccn3)CC2)cc1)N1CCCCCC1 | inactive |
| CN(Cc1ccccc1)C(=O)C1CCCN(c2ncnc3c2nc2n3CCCCC2)C1 (stereo not drawn) | inactive |
| CC[C@H](C)[C@@H](C(=O)N1CCNCC1)n1cc([C@@H](N)Cc2ccc(O)cc2)nn1 | inactive |
